Laboratory results from PubChem BioAssay (NCI).
The panel holds about 79,000 compounds, 15% with a hit somewhere; the sample as a whole holds those more often. Unmarked numbers belong to inactive results. The source made the active and inactive calls. Rule as the data show it: active = growth inhibition above about 70%; inactive = the rest.

Assay: NCI Yeast Anticancer Drug Screen. Data for the rad50 strain (AID 155);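 also: 0% = growth of vehicle-only cultures of the same strain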
Conditions: S. cerevisiae rad50 strain growth inhibition; at 5.0 µM (retest, dose inferred, filed as 0.5); active compounds read high
In short: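 Readout: growth inhibition relative to vehicle-treated cultures. Compound exposure was carried out in a genetically defined yeast strain deficient in DNA damage repair.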

**Q.** With `COc1ccc(N=Cc2cc(Br)cc(Br)c2O)cc1.COc1ccc(N=Cc2cc(Br)cc(Br)c2O)cc1.[Co]` as the compound, how does the growth inhibition read?
**A.** Its growth inhibition is 79% (active).

**Q.** With `O=C(/C=C/C(=O)N1CCCC1)N1CCCC1` as the compound, how does the growth inhibition read?
**A.** The growth inhibition was 6%.

**Q.** With `O=S(c1ccccc1)c1c(Cl)c(Cl)nc(Cl)c1Cl` (stereo not drawn) as the compound, how does the growth inhibition read?
**A.** Its growth inhibition is 97% (active).

**Q.** Which growth inhibition does the source give for `CSc1nc(N)c2cnn(C3OC(CO)C(O)C3O)c2n1` (stereo not drawn) here?
**A.** Its growth inhibition is -9%.

**Q.** With `COc1cccc(C=O)c1O` as the compound, how does the growth inhibition read?
**A.** Its growth inhibition is 6%.

**Q.** For `Cn1c(=O)c2c(ncn2CCCCOc2ccc3c(c2)[n+]([O-])nc(N)[n+]3[O-])n(C)c1=O`, which growth inhibition is on record?
**A.** Its growth inhibition is 4%.

**Q.** For `Cn1ncc2c(Nc3cccc(Cl)c3)nc(Nc3cccc(Cl)c3)nc21`, which growth inhibition is on record?
**A.** Its growth inhibition is 47%.

**Q.** Which growth inhibition does the source give for `Cc1cc(C)n2nc(N)c(C#N)c2c1C#N` here?
**A.** Its growth inhibition is -2%.

**Q.** For `COc1ccc(C2c3cc4c(cc3OC(O)C2C)OCO4)cc1` (stereo not drawn), which growth inhibition is on record?
**A.** Its growth inhibition is -3%.

**Q.** With `Nc1ccccc1[S][Sn]([c]1ccccc1)([c]1ccccc1)[c]1ccccc1` as the compound, how does the growth inhibition read?
**A.** Its growth inhibition is 99% (active).

**Q.** With `Cn1c(Sc2ccc(-c3cccnc3)n2C)ccc1-c1cccnc1` as the compound, how does the growth inhibition read?
**A.** The growth inhibition was 11%.

**Q.** Which growth inhibition does the source give for `Nc1nnc(-c2cc(=O)c3cc(Cl)ccc3o2)s1` here?
**A.** The growth inhibition was -1%.

**Q.** Which growth inhibition does the source give for `COc1ccc(CNc2nc3cc(C(F)(F)F)ccc3nc2C)cc1OC` here?
**A.** Its growth inhibition is -9%.

**Q.** Which growth inhibition does the source give for `CC(=O)OCC1CC2OC2CC1C` (stereo not drawn) here?
**A.** Its growth inhibition is 1%.

**Q.** Which growth inhibition does the source give for `CCCCN(CCCC)CC(O)c1cc(-c2ccc(Cl)cc2)nc2cc(C)ccc12` (stereo not drawn) here?
**A.** The growth inhibition was -5%.

**Q.** For `NC(=S)n1nc(-c2ccccc2)c(N=Nc2ccccc2Cl)c1-c1ccccc1`, which growth inhibition is on record?
**A.** The growth inhibition was 3%.

**Q.** With `CCCCCCCCCCCCN(CCO)CCO` as the compound, how does the growth inhibition read?
**A.** Its growth inhibition is 68%.

**Q.** For `CC(C)CCSc1ncnc2nc[nH]c12`, which growth inhibition is on record?
**A.** Its growth inhibition is 1%.
